The source of these data is PubChem BioAssay (EPA / NIEHS).

One may read the AC50 as the concentration at which the activity in the assay is half-maximal.

Test [1] can be described thus: BSK_3C_VCAM1: BioMAP Diversity Plus: 3C Assay for Vascular cell adhesion molecule 1 (VCAM1) Biomarker Activity (AID 2282999). Conditions: BioMAP 3C HUVEC, VCAM1 ELISA, cytokine-stimulated; actives raise or lower the signal. In short, it runs like this: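 HUVEC primary cells, 24 h compound exposure; VCAM-1 by ELISA; gain/loss of signal fitted bidirectionally vs DMSO baseline.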
A general note: In an ELISA, binding on a coated surface is turned into a signal by an enzyme label.

Test [2] in a line: BSK_4H_Eotaxin3: BioMAP Diversity Plus: 4H Assay for Eotaxin 3 Biomarker Activity (AID 2283000).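 On outcome: CCL26 protein level quantified by ELISA in parallel with SRB cytotoxicity check.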 Conditions: primary human endothelial cells (HUVEC); actives raise or lower the signal. In short, it runs like this:
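ELISA quantitation of CCL26 (Eotaxin-3) protein from chemically dosed human vascular endothelial cells at 24 h; increases and decreases both scored relative to DMSO-treated baseline.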

Test [3] concerns the target human Peroxisome Proliferator-activated Receptor delta (PPARd), PPARD (gene 5467) (UniProt Q03181). Briefly: ATG_PPARd_TRANS: Attagene TRANS-FACTORIAL HepG2 Assay for human Peroxisome Proliferator-activated Receptor delta (PPARd) (AID 2283002; active means hit-call score of the fitted dose curve at least 0.9, where 1 is the maximum). The method in brief:
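Fluorescence from capillary electrophoresis of labelled RT-PCR reporter fragments gives the signal; DMSO sets baseline. Cells: HepG2 transiently carrying GAL4-UAS reporter units plus chimeric nuclear receptor-Gal4 proteins, exposed to chemicals for 24 h.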

Read-out in test [4]: Intercellular Adhesion Molecule 1 (ICAM1), ICAM1 (gene 3383)
Put plainly: BSK_3C_ICAM1: BioMAP Diversity Plus: 3C Assay for Intercellular Adhesion Molecule 1 (ICAM1) Biomarker Activity (AID 2283003). Conditions: primary human endothelial cells (HUVEC); actives raise or lower the signal. The method in brief:
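ELISA readout of ICAM1 in human umbilical vein endothelial cells in the 3C system, taken 24 h post-dose. Gain or loss of signal versus DMSO was fitted in both directions, with SRB total-protein staining run in parallel.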

In test [5] the target is human Retinoic Acid Receptor beta (RARb), RARB (gene 5915) (UniProt P10826). Put plainly: ATG_RARb_TRANS: Attagene TRANS-FACTORIAL HepG2 Assay for human Retinoic Acid Receptor beta (AID 2283004; active means hit-call score of the fitted dose curve at least 0.9, where 1 is the maximum). In short, it runs like this:
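Fluorescent capillary-electrophoresis detection of GAL4-UAS reporter mRNA defines the endpoint, with induction over DMSO-treated wells scored as activity. Transiently transfected human hepatoma HepG2 cells expressing exogenous NR–Gal4 proteins are exposed to test chemicals for 24 h.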

In test [6] the target is Retinoic acid receptor alpha (Homo sapiens) (UniProt P10276). Put plainly: ATG_RARa_TRANS: Attagene TRANS-FACTORIAL HepG2 Assay for human Retinoic Acid Receptor alpha (RARa) (AID 2283005; active means hit-call score of the fitted dose curve at least 0.9, where 1 is the maximum). In short, it runs like this:
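HepG2 transiently transfected with multiplex GAL4-UAS reporter units including a human RARa–GAL4 chimera; 24 h compound exposure. Reporter mRNA quantified by RT-PCR, 6-FAM labeling and capillary electrophoresis; gain of signal versus DMSO.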

The nature of test [7]: BSK_3C_Proliferation: Cell Proliferation Assessment in the BioMAP Diversity Plus: 3C Assay (AID 2283006).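 On AC50: potency may reflect either rise or fall in cell number versus DMSO.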 Conditions: primary human endothelial cells (HUVEC). In short, it runs like this:
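Proliferation as total protein: sulforhodamine B (0.1%) stain of TCA-fixed subconfluent human umbilical vein endothelial cells, absorbance 560 nm, 48 h after dosing. Activity fitted in both directions against DMSO baseline.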

Test [8] addresses Peroxisome proliferator-activated receptor gamma (Homo sapiens) (UniProt P37231). Put plainly: ATG_PPARg_TRANS: Attagene TRANS-FACTORIAL HepG2 Assay for human Peroxisome Proliferator-activated Receptor-gamma (PPARg) (AID 2283007; active means hit-call score of the fitted dose curve at least 0.9, where 1 is the maximum). In short, it runs like this: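 Multiplexed reporter transcription units in HepG2, 24 h dosing, reporter transcripts quantified by fluorescent RT-PCR and capillary electrophoresis. Increase over DMSO scored.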

Test [9] has as its target Nuclear receptor subfamily 1 group I member 2 (Homo sapiens) (UniProt O75469). Briefly: ATG_PXR_TRANS: Attagene TRANS-FACTORIAL HepG2 Assay for human Pregnane X Receptor (PXR) (AID 2283008; active means hit-call score of the fitted dose curve at least 0.9, where 1 is the maximum). The method in brief:
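Trans-factorial format: exogenous NR-Gal4 fusion activity, not endogenous factor, in transfected human HepG2 liver cells. After 24 h dosing, RNA isolated, reverse-transcribed, amplified and resolved by capillary electrophoresis; induction scored versus DMSO.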

Test [10] concerns the target human Retinoic Acid Receptor gamma (RARg), RARG (gene 5916) (UniProt P13631). Put plainly: ATG_RARg_TRANS: Attagene TRANS-FACTORIAL HepG2 Assay for human Retinoic Acid Receptor gamma (RARg) (AID 2283009; active means hit-call score of the fitted dose curve at least 0.9, where 1 is the maximum). The method in brief:
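Transactivation of exogenous RARg-Gal4 fusion measured as reporter transcript induction after 24 h in transfected HepG2 cells. RNA reverse-transcribed, amplified, fluorescently labeled and resolved by capillary electrophoresis; increase relative to DMSO.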

In test [11] the target is human RAR-related Orphan Receptor gamma (RORg), RORC (gene 6097) (UniProt P51449). Briefly: ATG_RORg_TRANS: Attagene TRANS-FACTORIAL HepG2 Assay for human RAR-related Orphan Receptor gamma (RORg) (AID 2283011; active means hit-call score of the fitted dose curve at least 0.9, where 1 is the maximum;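 on AC50: potency for induction of reporter transcripts above DMSO so activators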). The method in brief: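 Chimeric RORg-Gal4 transactivation in transfected HepG2; 24 h exposure; RT-PCR/capillary electrophoresis readout of reporter mRNA, DMSO baseline.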

In test [12] the target is Retinoic acid receptor RXR-alpha (Homo sapiens) (UniProt P19793). Put plainly: ATG_RXRa_TRANS: Attagene TRANS-FACTORIAL HepG2 Assay for human Retinoid X Receptor alpha (RXRa) (AID 2283012; active means hit-call score of the fitted dose curve at least 0.9, where 1 is the maximum). The method in brief:
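TRANS format reporting activity of exogenous RXRa-Gal4 chimera in transiently transfected HepG2, 24 h exposure. Reporter transcripts quantified by RT-PCR with capillary electrophoresis, with gain of signal scored relative to DMSO.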

For test [13], the target named is human Retinoid X Receptor beta (RXRb), RXRB (gene 6257) (UniProt P28702). Briefly: ATG_RXRb_TRANS: Attagene TRANS-FACTORIAL HepG2 Assay for human Retinoid X Receptor beta (RXRb) (AID 2283013; active means hit-call score of the fitted dose curve at least 0.9, where 1 is the maximum). In short, it runs like this: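 Readout is reporter transcript induction after 24 h dosing. It is measured by RT-PCR of total RNA followed by fluorescent capillary electrophoresis. HepG2 liver cells carry transfected multiple reporter units driven by an exogenous RXRb-Gal4 fusion; activity is relative to DMSO.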

The target of test [14] is human Thyroid Receptor alpha (THRa1), THRA (gene 7067) (UniProt P10827). Briefly: ATG_THRa1_TRANS: Attagene TRANS-FACTORIAL HepG2 Assay for human Thyroid Receptor alpha (THRa1) (AID 2283014; active means hit-call score of the fitted dose curve at least 0.9, where 1 is the maximum). In short, it runs like this:
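Measured here is mRNA from a GAL4-UAS reporter in transfected HepG2 cells carrying a Gal4-fused receptor, 24 h post-dose. DMSO served as negative control and baseline.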

Read-out in test [15]: E-selectin (Homo sapiens) (UniProt P16581)
Briefly: BSK_3C_Eselectin: BioMAP Diversity Plus: 3C Assay for Eselectin Biomarker Activity (AID 2283015).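 On outcome: cell surface E-selectin protein quantified by ELISA 24 h after dosing.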 The following applies: primary human endothelial cells (HUVEC); actives raise or lower the signal. In short, it runs like this: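 Endpoint derived by bidirectional fitting against DMSO vehicle; signal is ELISA-detected E-selectin from primary HUVEC at 24 h post-dosing, with parallel SRB staining (0.1% SRB, 560 nm) flagging cytotoxicity.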

Read-out in test [16]: Monocyte Chemoattractant Protein-1 (MCP1), CCL2 (gene 6347)
Put plainly: BSK_3C_MCP1: BioMAP Diversity Plus: 3C Assay for Monocyte Chemoattractant Protein-1 (MCP1) Biomarker Activity (AID 2283017). The following applies: primary human endothelial cells (HUVEC); actives raise or lower the signal. The method in brief:
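Using human vascular primary endothelium, researchers measured MCP-1 by ELISA 24 h after treatment, with DMSO serving as negative control for bidirectional fitting.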

Read-out in test [17]: Monocyte Chemoattractant Protein-1 (MCP1), CCL2 (gene 6347)
Briefly: BSK_4H_MCP1: BioMAP Diversity Plus: 4H Assay for Monocyte Chemoattractant Protein-1 (MCP1) Biomarker Activity (AID 2283018). Conditions: primary human endothelial cells (HUVEC); actives raise or lower the signal. The method in brief: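 ELISA of MCP-1 (CCL2) 24 h after chemical dosing of HUVEC in the BioMAP 4H system. Gain or loss versus DMSO fitted; parallel SRB staining (560 nm) tracked overt cytotoxicity.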

For test [18], the target named is human RAR-related Orphan Receptor beta (RORb), RORB (gene 6096) (UniProt Q92753). Briefly: ATG_RORb_TRANS: Attagene TRANS-FACTORIAL HepG2 Assay for human RAR-related Orphan Receptor beta (RORb) (AID 2283010; active means hit-call score of the fitted dose curve at least 0.9, where 1 is the maximum;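 on AC50: potency for increased reporter mRNA meaning activation of RORb-Gal4 chimera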). In short, it runs like this: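 Read-out is reporter mRNA induction, quantified by RT-PCR with fluorescent capillary electrophoresis, 24 h post-dose in transiently transfected HepG2 expressing exogenous NR-Gal4 chimera. Activity fitted upward versus DMSO.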

Read-out in test [19]: Interleukin-1 alpha (IL1a), IL1A (gene 3552)
Put plainly: BSK_BE3C_IL1a: BioMAP Diversity Plus: BE3C Assay for Interleukin-1 alpha (IL1a) Biomarker Activity (AID 2283016). The following applies: primary human bronchial epithelial cells; actives raise or lower the signal. The method in brief: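 IL-1a measured by ELISA after 24 h treatment of human primary bronchial epithelial cells, with gain or loss of signal fitted versus DMSO. Parallel cultures stained with SRB gauge overt cytotoxicity.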

SMILES strings stand for the structures. Values joined by “and” are separate entries in the source; they are usually repeats but may differ in a detail not shown here. Equal entries are not always repeated. Results filed as inconclusive are left out. Some compounds were tested as several samples or in several runs, with calls that do not always agree. Active and inactive are the calls of the source. How the source made its calls, unless noted: active means hit-call score of the fitted dose curve at least 0.9, where 1 is the maximum; inactive means score below 0.9.

Retinoic acid receptor alpha (Homo sapiens), sequence (P10276 whole entry, looked up, the tested form may be a part): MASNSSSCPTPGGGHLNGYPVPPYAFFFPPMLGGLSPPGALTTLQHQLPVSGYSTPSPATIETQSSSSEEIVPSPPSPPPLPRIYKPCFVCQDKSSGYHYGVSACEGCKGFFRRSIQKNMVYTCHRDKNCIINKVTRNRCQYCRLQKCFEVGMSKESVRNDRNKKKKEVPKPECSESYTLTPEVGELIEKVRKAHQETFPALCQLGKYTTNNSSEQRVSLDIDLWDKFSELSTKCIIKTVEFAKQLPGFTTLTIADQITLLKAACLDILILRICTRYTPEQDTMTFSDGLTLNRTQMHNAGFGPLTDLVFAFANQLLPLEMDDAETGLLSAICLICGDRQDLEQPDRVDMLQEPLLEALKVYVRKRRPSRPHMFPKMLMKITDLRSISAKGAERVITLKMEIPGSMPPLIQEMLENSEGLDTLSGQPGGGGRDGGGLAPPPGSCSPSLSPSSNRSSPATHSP
human Retinoic Acid Receptor beta (RARb), RARB (gene 5915), sequence (P10826 whole entry, looked up, the tested form may be a part): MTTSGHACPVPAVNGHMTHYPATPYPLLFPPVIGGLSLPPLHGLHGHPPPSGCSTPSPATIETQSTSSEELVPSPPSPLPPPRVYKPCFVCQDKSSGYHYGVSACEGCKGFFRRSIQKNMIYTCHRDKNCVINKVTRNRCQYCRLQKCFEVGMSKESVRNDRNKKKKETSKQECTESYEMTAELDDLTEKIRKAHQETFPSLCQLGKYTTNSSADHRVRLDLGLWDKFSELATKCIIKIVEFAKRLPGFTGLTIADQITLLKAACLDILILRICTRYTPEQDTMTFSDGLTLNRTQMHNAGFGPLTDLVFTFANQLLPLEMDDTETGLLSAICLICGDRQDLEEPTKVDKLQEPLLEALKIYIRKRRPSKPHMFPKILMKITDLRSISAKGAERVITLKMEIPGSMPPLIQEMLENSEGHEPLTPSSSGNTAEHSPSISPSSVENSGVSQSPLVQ
Nuclear receptor subfamily 1 group I member 2 (Homo sapiens), sequence (O75469 whole entry, looked up, the tested form may be a part): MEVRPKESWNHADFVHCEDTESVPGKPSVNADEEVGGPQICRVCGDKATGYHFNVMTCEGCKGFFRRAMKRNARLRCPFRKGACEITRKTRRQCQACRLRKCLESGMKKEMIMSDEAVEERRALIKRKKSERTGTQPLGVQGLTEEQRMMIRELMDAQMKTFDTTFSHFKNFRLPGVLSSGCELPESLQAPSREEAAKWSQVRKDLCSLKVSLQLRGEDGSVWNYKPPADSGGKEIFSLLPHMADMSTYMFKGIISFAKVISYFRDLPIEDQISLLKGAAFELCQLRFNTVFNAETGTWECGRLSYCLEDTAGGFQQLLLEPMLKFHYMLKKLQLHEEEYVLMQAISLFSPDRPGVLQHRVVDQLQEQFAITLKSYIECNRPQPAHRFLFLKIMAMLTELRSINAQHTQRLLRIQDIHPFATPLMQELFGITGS
human Peroxisome Proliferator-activated Receptor delta (PPARd), PPARD (gene 5467), sequence (Q03181 whole entry, looked up, the tested form may be a part): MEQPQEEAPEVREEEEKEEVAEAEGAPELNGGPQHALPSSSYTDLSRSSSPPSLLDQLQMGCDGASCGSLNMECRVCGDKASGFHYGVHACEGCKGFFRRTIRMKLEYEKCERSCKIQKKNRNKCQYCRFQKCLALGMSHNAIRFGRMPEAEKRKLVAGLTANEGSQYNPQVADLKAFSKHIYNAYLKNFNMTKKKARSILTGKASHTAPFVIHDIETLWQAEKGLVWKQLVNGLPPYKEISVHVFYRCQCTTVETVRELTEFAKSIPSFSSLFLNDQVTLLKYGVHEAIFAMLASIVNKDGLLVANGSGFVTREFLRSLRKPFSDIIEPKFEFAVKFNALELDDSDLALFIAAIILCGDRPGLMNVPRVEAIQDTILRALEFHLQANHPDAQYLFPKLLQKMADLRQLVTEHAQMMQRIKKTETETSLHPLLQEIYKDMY
Peroxisome proliferator-activated receptor gamma (Homo sapiens), sequence (P37231 whole entry, looked up): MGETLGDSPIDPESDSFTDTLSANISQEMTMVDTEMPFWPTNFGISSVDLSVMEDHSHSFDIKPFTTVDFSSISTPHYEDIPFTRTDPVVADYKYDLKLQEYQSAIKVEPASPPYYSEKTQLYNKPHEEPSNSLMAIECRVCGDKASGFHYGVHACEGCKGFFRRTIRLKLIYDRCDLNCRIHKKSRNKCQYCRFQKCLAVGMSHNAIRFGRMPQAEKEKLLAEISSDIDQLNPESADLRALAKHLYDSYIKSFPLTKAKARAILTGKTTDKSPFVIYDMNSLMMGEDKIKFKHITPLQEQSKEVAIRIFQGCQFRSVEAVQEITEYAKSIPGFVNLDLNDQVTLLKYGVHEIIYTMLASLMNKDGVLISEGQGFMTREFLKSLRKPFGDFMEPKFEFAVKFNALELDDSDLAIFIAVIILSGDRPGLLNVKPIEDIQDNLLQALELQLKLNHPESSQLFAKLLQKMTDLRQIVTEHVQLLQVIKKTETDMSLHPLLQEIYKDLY
E-selectin (Homo sapiens), sequence (P16581 whole entry, looked up): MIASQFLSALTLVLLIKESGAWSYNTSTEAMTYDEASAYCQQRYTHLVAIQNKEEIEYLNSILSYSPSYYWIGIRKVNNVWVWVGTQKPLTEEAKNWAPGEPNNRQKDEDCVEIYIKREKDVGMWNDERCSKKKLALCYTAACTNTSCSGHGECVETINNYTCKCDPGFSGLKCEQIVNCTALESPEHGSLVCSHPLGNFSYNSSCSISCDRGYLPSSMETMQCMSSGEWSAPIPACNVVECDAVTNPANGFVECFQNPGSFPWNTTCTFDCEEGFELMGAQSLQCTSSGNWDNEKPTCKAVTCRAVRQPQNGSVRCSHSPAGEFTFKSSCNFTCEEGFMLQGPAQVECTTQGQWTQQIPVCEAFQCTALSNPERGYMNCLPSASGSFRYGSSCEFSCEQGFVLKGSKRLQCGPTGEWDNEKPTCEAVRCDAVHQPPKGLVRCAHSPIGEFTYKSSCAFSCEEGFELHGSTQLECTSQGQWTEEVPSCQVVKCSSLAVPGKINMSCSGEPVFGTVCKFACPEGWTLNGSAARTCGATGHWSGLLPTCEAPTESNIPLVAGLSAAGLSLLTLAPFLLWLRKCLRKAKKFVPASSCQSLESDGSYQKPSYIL
human RAR-related Orphan Receptor beta (RORb), RORB (gene 6096), sequence (Q92753 whole entry, looked up, the tested form may be a part): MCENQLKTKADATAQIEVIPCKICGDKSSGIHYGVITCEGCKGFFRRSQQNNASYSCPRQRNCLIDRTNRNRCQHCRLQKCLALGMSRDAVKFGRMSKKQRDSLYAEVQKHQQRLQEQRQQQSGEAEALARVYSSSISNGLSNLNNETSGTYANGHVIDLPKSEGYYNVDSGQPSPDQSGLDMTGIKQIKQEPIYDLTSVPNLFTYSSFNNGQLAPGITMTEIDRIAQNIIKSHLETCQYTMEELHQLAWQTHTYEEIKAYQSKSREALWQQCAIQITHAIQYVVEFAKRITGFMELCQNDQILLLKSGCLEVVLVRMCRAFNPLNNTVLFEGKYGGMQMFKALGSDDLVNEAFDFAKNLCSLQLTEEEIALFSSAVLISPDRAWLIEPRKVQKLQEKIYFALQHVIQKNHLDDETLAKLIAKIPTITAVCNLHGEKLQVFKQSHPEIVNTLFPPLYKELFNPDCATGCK
human Thyroid Receptor alpha (THRa1), THRA (gene 7067), sequence (P10827 whole entry, looked up, the tested form may be a part): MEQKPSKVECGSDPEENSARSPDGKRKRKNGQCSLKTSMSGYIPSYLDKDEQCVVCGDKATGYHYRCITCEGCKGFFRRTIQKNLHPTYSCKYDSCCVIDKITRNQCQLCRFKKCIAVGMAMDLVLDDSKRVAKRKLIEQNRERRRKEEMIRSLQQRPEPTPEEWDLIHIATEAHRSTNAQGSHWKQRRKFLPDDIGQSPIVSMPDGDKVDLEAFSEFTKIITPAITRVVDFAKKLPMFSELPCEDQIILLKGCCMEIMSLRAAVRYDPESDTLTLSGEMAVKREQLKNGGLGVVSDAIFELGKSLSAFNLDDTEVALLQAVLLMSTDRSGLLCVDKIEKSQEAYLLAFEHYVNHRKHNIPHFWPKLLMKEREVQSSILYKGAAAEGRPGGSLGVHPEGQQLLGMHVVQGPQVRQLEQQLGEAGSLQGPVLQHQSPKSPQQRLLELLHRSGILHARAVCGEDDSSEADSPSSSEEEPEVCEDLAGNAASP
human RAR-related Orphan Receptor gamma (RORg), RORC (gene 6097), sequence (P51449 whole entry, looked up, the tested form may be a part): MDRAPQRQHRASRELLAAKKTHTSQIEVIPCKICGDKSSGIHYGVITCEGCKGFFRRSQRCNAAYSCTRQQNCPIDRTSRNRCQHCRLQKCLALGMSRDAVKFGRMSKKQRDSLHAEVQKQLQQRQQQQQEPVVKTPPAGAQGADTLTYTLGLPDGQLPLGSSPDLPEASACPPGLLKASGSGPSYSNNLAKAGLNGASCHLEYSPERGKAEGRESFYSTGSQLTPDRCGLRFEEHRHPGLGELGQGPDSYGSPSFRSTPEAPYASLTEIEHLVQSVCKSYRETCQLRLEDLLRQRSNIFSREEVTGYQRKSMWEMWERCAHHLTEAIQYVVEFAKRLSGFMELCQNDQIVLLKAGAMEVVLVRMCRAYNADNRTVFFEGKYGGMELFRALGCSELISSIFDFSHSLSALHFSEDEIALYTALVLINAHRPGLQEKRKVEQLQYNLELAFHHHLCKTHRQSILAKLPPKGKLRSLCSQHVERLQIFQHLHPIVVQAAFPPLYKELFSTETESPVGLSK
Retinoic acid receptor RXR-alpha (Homo sapiens), sequence (P19793 whole entry, looked up, the tested form may be a part): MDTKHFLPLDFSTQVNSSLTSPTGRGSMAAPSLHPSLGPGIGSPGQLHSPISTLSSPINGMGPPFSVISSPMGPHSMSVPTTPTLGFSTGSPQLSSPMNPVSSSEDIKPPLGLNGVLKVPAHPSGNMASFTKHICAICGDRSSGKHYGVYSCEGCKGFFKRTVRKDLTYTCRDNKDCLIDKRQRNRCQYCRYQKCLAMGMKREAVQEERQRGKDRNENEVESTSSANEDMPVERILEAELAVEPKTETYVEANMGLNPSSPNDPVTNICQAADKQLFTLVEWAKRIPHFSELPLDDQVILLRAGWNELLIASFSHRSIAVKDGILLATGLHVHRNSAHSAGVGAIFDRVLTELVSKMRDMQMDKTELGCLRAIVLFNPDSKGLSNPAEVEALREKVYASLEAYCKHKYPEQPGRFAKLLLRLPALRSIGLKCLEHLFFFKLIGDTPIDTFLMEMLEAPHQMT

Take `CCN(CC)C(=O)c1cccc(C)c1`: the outcome in test [1], in [2], in [3], in test [4], in test [5] and in [6] was inactive. For the same compound, the result in test [7], in test [8], in [9], in test [10], in test [11] and in test [12] was inactive. Further, the call in [13], in [14], in [15], in test [16] and in [17] was inactive.

As to `S=C(S)NCCNC(=S)S.[Mn+2].[S-]C([S-])=NCCN=C([S-])[S-].[Zn+2]`, the AC50 in test [1] was 7.78 µM (active) and 7.28 µM (active) and 10 µM (active); in test [9] it was 12 µM (active) and 18.7 µM (active); in test [13] it was 20.4 µM (active). Further, the outcome in test [1], in test [2], in test [4], in test [7], in test [8] and in test [9] was inactive. Besides, the compound was classed as inactive in test [18], in test [11], in test [12], in test [13], in test [14] and in test [15]. Further, the outcome in test [16] and in test [17] was inactive.

On to `CCNc1nc(N)nc(Cl)n1`, for which the outcome in test [1], in test [2], in test [3], in test [4], in test [5] and in [6] was inactive. For the same compound, the result in test [7], in test [9], in test [18], in [12], in test [13] and in test [14] was inactive. Further, the result in test [15], in test [16] and in [17] was inactive.

Regarding `COC(=O)c1cccc(C)c1S(=O)(=O)NC(=O)Nc1nc(OCC(F)(F)F)nc(N(C)C)n1`, the outcome in test [1], in test [2], in test [3], in test [4], in test [5] and in test [6] was inactive. Also, the result in test [7], in test [8], in test [9], in test [10], in test [12] and in test [14] was inactive. For the same compound, the result in test [15], in [19], in test [16] and in test [17] was inactive.

For the compound `N#CSCSc1nc2ccccc2s1`, the half-maximal activity concentration (AC50) in test [1] was 6.63 µM (active) and 10.3 µM (active); in [2], 2.64 µM (active) and 9.47 µM (active); in [4], 6.48 µM (active) and 15.4 µM (active); in test [7], 824 nM (active) and 2.52 µM (active); in test [8] it was 23.1 µM (active); in test [18], 12.3 µM (active). Besides, the AC50 in [11] was 11.9 µM (active); in test [13], 13.3 µM (active); in [15], 7.25 µM (active) and 9.01 µM (active); in test [16], 5.23 µM (active) and 12.1 µM (active); in test [17], 4.06 µM (active) and 12.2 µM (active). The compound was classed as inactive in test [3], in [8], in [9], in test [10], in test [18] and in [11]. The compound was called inactive in test [12], in test [13] and in test [14].

For `CCCCCCC(C)OC(=O)COc1nc(F)c(Cl)c(N)c1Cl` (centres undefined), the AC50 in test [1] is 18.3 µM (active); in test [2] it was 34.2 µM (active); in test [4] it was 34.9 µM (active); in test [7] it was 13.6 µM (active); in test [15] it was 31.4 µM (active); in test [16] it was 30.8 µM (active). Further, in [17], the AC50 was 32.3 µM (active). The compound was classed as inactive in test [3], in [9] and in test [18].

On to `COC(=O)CSc1cc(N=c2sc(=O)n3n2CCCC3)c(F)cc1Cl`, for which the outcome in test [1], in test [2], in test [4], in [7], in test [9] and in test [12] was inactive. Also, the call in test [14], in test [15], in test [16] and in [17] was inactive. Further, in test [8], the AC50 was 27.4 µM (active).

In the case of `CCOC(=O)C(C)Oc1ccc(Oc2nc3ccc(Cl)cc3o2)cc1` (centres undefined), the result in test [1], in test [2], in test [4], in test [5], in [7] and in test [8] was inactive. The call in test [9], in test [12], in test [13], in [14], in test [15] and in test [17] was inactive. Moreover, the AC50 in [16] was 20 µM (active).
